Test results published in PubChem BioAssay AID1159580 (chemical genetic matrix, 2015).
Values joined by “and” are separate entries in the source; they are usually repeats but may differ in a detail not shown here. Identical values can stand only once. Screen size: about 5,500 compounds; about 2,000 (36%) were called active. Roughly 18% stayed inconclusive and do not appear here. Cut-off read from the data, not from the text of the source: active = normalized growth mostly below about 0.91 (no sharp cut-off); inconclusive = no clear call, values can overlap the other calls; inactive = mostly above about 0.92. The list shows a part of the results.

Assay: chemical genetic growth profiling, strain panel (AID 1159580);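 note: tested at 20 µM; growth read once vehicle control cultures reached saturation at 30 °C; 1 = growth at the plate median or of vehicle wells; lower values mean less growth of the strain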
Settings: S. cerevisiae deletion strains, growth OD

Measured: normalized growth

C[C@]12CCC3c4ccc(OS(=O)(=O)O)cc4CCC3C1CC[C@H]2O (some centres undefined)
inactive: locus YAL013W, strain DEP1, stronger effect = lower value 0.998 | locus YAL021C, strain ccr4, stronger effect = lower value 0.986 | locus YAL026C, strain drs2, stronger effect = lower value 0.973 | locus YAL030W, strain snc1, stronger effect = lower value 1 | locus YBL061C, strain skt5, stronger effect = lower value 0.969 | locus YBR009C, strain hhf1, stronger effect = lower value 1.04 | locus YBR021W, strain FUR4, stronger effect = lower value 0.983 | locus YBR023C, strain chs3, stronger effect = lower value 0.966 | locus YBR171W, strain sec66, stronger effect = lower value 0.983 | locus YBR229C, strain ROT2, stronger effect = lower value 0.988 | locus YBR231C, strain swc5, stronger effect = lower value 0.993 | locus YBR279W, strain paf1, stronger effect = lower value 0.978 | locus YCL011C, strain gbp2, stronger effect = lower value 0.961 | locus YCL016C, strain dcc1, stronger effect = lower value 0.948 | locus YCL029C, strain bik1, stronger effect = lower value 0.99 | locus YCL061C, strain MRC1, stronger effect = lower value 0.975 | locus YCL069W, strain vba3, stronger effect = lower value 0.985 | locus YCR088W, strain abp1, stronger effect = lower value 0.983 | locus YDL005C, strain med2, stronger effect = lower value 0.984 | locus YDL035C, strain GPR1, stronger effect = lower value 0.991 | locus YDL040C, strain nat1, stronger effect = lower value 0.985 | locus YDL074C, strain BRE1, stronger effect = lower value 1.02 | locus YDL101C, strain DUN1, stronger effect = lower value 0.996 | locus YDL134C, strain PPH21, stronger effect = lower value 0.978 | locus YDL185W, strain tfp1, stronger effect = lower value 0.99 | locus YDL192W, strain arf1, stronger effect = lower value 0.987 | locus YDR001C, strain nth1, stronger effect = lower value 0.974 | locus YDR069C, strain doa4, stronger effect = lower value 0.981 | locus YDR101C, strain arx1, stronger effect = lower value 0.988 | locus YDR137W, strain rgp1, stronger effect = lower value 0.955 | locus YDR150W, strain NUM1, stronger effect = lower value 0.997 | locus YDR159W, strain sac3, stronger effect = lower value 0.984 | locus YDR162C, strain NBP2, stronger effect = lower value 0.986 | locus YDR195W, strain ref2 0.97 | locus YDR297W, strain sur2, stronger effect = lower value 0.986 | locus YDR318W, strain mcm21, stronger effect = lower value 0.986 | locus YDR334W, strain swr1, stronger effect = lower value 0.968 | locus YDR335W, strain msn5, stronger effect = lower value 0.968 | locus YDR388W, stronger effect = lower value 0.986 | locus YDR392W, strain spt3, stronger effect = lower value 0.907 | locus YDR502C, strain sam2, stronger effect = lower value 0.986 | locus YEL003W, strain gim4, stronger effect = lower value 1 | locus YEL037C, strain rad23, stronger effect = lower value 0.989 | locus YEL061C, strain CIN8 (second series), stronger effect = lower value 0.981 | locus YEL061C, strain CIN8, stronger effect = lower value 0.996 | locus YER015W, strain faa2, stronger effect = lower value 0.986 | locus YER016W, strain bim1, stronger effect = lower value 0.942 | locus YER110C, stronger effect = lower value 0.978 | locus YER111C, strain swi4, stronger effect = lower value 0.965 | locus YER155C, strain BEM2 (second series), stronger effect = lower value 1 | locus YER155C, strain BEM2, stronger effect = lower value 0.994 | locus YER167W, strain BCK2, stronger effect = lower value 0.987 | locus YFR010W, strain ubp6, stronger effect = lower value 0.998 | locus YGL078C, strain dbp3, stronger effect = lower value 0.986 | locus YGL086W, strain mad1, stronger effect = lower value 0.988 | locus YGL167C, strain pmr1, stronger effect = lower value 0.973 | locus YGL173C, strain kem1, stronger effect = lower value 0.999 | locus YGL227W, strain vid30, stronger effect = lower value 0.981 | locus YGL240W, strain doc1, stronger effect = lower value 1.01 | locus YGL248W, strain PDE1, stronger effect = lower value 0.997 | locus YGL253W, strain hxk2, stronger effect = lower value 0.953 | locus YGR078C, strain PAC10, stronger effect = lower value 1.01 | locus YGR135W, strain pre9, stronger effect = lower value 0.96 | locus YGR229C, strain SMI1, stronger effect = lower value 1.01 | locus YGR252W, strain gcn5, stronger effect = lower value 0.997 | locus YHR013C, strain ard1, stronger effect = lower value 0.92 | locus YHR027C, strain rpn1, stronger effect = lower value 0.965 | locus YHR030C, strain SLT2, stronger effect = lower value 0.99 and 0.957 | locus YHR079C, strain IRE1 (second series), stronger effect = lower value 0.986 | locus YHR079C, strain IRE1, stronger effect = lower value 0.959 | locus YHR094C, strain hxt1, stronger effect = lower value 0.987 | locus YHR129C, strain ARP1, stronger effect = lower value 0.988 | locus YHR142W, strain chs7, stronger effect = lower value 0.951 | locus YHR200W, strain rpn10, stronger effect = lower value 0.987 | locus YIL066C, strain RNR3, stronger effect = lower value 0.984 | locus YIL073C, strain SPO22, stronger effect = lower value 0.954 | locus YIL125W, strain kgd1, stronger effect = lower value 0.988 | locus YIR030C, strain dcg1, stronger effect = lower value 0.992 | locus YJL092W, strain hpr5, stronger effect = lower value 0.978 | locus YJL095W, strain BCK1 (second series), stronger effect = lower value 0.969 | locus YJL095W, strain BCK1, stronger effect = lower value 1.02 and 0.969 | locus YJL115W, strain asf1, stronger effect = lower value 0.947 | locus YJL129C, strain trk1, stronger effect = lower value 0.911 | locus YJL134W, strain LCB3, stronger effect = lower value 0.993 | locus YJL154C, strain vps35, stronger effect = lower value 0.976 | locus YJL164C, strain tpk1, stronger effect = lower value 0.983 | locus YJL166W, strain qcr8, stronger effect = lower value 0.998 | locus YJL168C, strain set2, stronger effect = lower value 1 | locus YJL187C, strain SWE1 (second series), stronger effect = lower value 1.01
